# KB-3-1 tox – KB-3-1 parental cell cytotoxicity | KB-3-1 viability, CellTiter-Glo ATP luminescence, 72 h | Potency, µM (doses to about 46.1 µM), hits mostly cytotoxic | 400,000 compounds, 1.4% hits; note: potency is the fitted concentration of half-maximal effect; nearly all actives have a fitted effect of over 60% in size
#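 KB-3-1 cells, DMEM (no phenol red) + 10% FBS; compound by pin transfer, 72 h, 37 °C. Readout: CellTiter-Glo luminescence after 10 min. Data normalized, curve-fitted.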
# Giardia kill – Giardia lamblia killing; Giardia lamblia trophozoite viability; activity change, % at 7.66 µM, hits read low; 340,000 compounds, 0.15% hits; in the data active = activity change below about -80%; inconclusive = between about -30% and that limit;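 note: parasites exposed to compound for two days anaerobically before the ATP read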
#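 Anaerobic 48 hrs incubation at 37 deg C of 100 trophozoites/well with test compounds; ATPLite 1-Step luminescence, 15-30 min RT, reports cellular ATP as viability.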
# PI4K2A inh – blocks human PI4K2A kinase activity | Q9BTU6 | purified PI4K2A, ADP-Glo luminescence, 1 h; active compounds read low | activity change, negative = inhibition, % at 76.9 µM | 420,000 compounds, 0.13% hits | AID 1346378; in the data active = activity change below about -50%; inconclusive = mostly about -30% to -49%;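 note: -100% = wells without enzyme as full effect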
# Target sequence (Q9BTU6 whole entry, looked up): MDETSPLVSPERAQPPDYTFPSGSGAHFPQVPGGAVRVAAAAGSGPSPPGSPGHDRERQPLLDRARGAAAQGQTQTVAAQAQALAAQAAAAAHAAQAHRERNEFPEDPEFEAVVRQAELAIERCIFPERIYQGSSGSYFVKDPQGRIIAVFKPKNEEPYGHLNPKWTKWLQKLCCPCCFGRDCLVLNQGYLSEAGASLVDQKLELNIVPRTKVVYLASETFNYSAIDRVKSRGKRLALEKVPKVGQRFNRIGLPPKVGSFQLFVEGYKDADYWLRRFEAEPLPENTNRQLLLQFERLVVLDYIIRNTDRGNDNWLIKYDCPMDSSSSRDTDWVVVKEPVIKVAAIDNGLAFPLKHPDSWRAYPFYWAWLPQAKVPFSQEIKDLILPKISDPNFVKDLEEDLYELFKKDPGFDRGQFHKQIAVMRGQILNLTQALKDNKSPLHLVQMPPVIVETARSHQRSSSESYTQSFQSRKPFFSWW
#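 ADP-Glo luminescence measured ADP generated by PI4K2A enzyme (4 ug/mL before mixing) with 1.2 mM PI substrate (pre-mix) and 300 microM ATP (pre-mix). Tris pH7.5 buffer with MgCl2, Triton X-100; 1 h reaction at ambient temperature.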
# KB-V1 cytotox – kills drug-selected multidrug resistant KB-V1 cells; KB-V1 MDR cells viability, CellTiter-Glo, 72 h; Potency, µM (series often up to 46.1 µM), usual class: cytotoxic; 400,000 compounds, 3.4% hits; AID 1347076; note: potency is the fitted concentration of half-maximal effect; nearly all actives have a fitted effect of over 60% in size
#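 Cells of the MDR subline KB-V1 are plated, dosed with compound at multiple concentrations, and incubated 72 h at 37 degrees C; CellTiter-Glo is then added and luminescence read after 10 min.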
# Nrf2 block – blocks Nrf2 signaling; A549 ARE-Fluc reporter, luciferase luminescence, 18-24 h; Potency, µM (highest dose often 46 µM), inactives show at the top dose activity change, negative = inhibition, usual class: inhibitors; AID 504444; 360,000 compounds, 2.1% hits; note: potency is the fitted concentration of half-maximal effect; nearly all actives have a fitted effect of over 60% in size
#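 In this cell-based qHTS, ARE-driven firefly luciferase in A549 cells reports Nrf2 activity; the luminescent signal after BugLite lysis is the measured value, with a prior CellTiter-Fluor read for cell health.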
# A549 viability – kills or reduces viability of A549 cells in Nrf2 counter-screen | A549 ARE-Fluc cells, CellTiter-Fluor viability, 18-24 h | 390,000 compounds, 0.16% hits | AID 504648 | Potency, µM (titrated, usually from 46 µM), inactives show top-dose activity change, negative = cytotoxicity, hits mostly inhibitors; note: potency is the fitted concentration of half-maximal effect
#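 A549 ARE_Fluc cells in 5% FBS OPTI-MEM were exposed to compounds in concentration-response for 18-24 h at 37 deg C. Viability was read by CellTiter-Fluor fluorescence (Ex 405/Em 525) after 30 min, before the luciferase read.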
# Active calls of the source: *; i = inactive; ? = inconclusive; / = no result shown; [ ] = another dose, or the depositor's remark. A selection: hits, their analogues and other compounds. The true share with any hit is near 5.7%. Unless noted, calls come from the whole dose curve; as a rule, active = well fitted curve in the direction sought with a large enough effect; inconclusive = small, poorly fitted or top-dose-only effect, or another doubt; inactive = no such curve, though single readings can be large; an effect the other way counts as inactive or inconclusive. Unless noted, % is set by controls: 0 for no effect and ±100 for the full control effect.
SMILES,KB-3-1 tox,Giardia kill,PI4K2A inh,KB-V1 cytotox,Nrf2 block,A549 viability
CCCCc1c(C)nc(Nc2ccc(OC)cc2)[nH]c1=O,i,2,-1,23µM*,-15%,1%
C=CCN1[C@@H](CC(C)C)COc2cccc(F)c2S1(=O)=O,/,/,-3,/,/,/
O=C(CN1CCN(S(=O)(=O)c2ccccc2)CC1)NC(=O)NC1CCCCC1,i,0,-1,i,?,0%
CN(C)S(=O)(=O)c1cccc(C(=O)Nc2ccc(Cl)cn2)c1,i,12,0,23µM*,?,-3%
COC(=O)C[C@H]1CC[C@@H]2[C@@H](COc3ccc(NC(=O)Nc4ccccc4OC)cc3C(=O)N2C)O1,/,/,-4,/,/,/
CCOC(=O)c1c(NC(=O)c2cccs2)sc(CC)c1-c1cccs1,i,-15,-1,18µM*,?,?
COc1ccc(NC(=O)CCCSc2nc(-c3ccco3)cc(C(F)(F)F)n2)cc1OC,i,13,-2,i,21µM*,-17%
Cn1c(CN2CCCCC2)nc2cc(NC(=O)c3ccc(F)cc3)ccc21,?,-5,-1,21µM*,12µM*,-21%
Clc1ccc2nccnc2c1,?,/,/,i,/,/
COc1ccc(OC)c(NC(=O)c2c3c(nc4ccccc24)CCC3)c1,i,-3,-1,6.5µM*,/,-19%
CCOC(=O)Cc1ccc(NC(=O)N2CC(C)Oc3ccc(Cl)cc32)cc1 (configuration not stated),/,/,1,/,53%,0%
CC1=C(c2ccc(F)cc2)S(=O)(=O)N=C1N1CCC(C(=O)NCCc2cccc(C)c2)CC1,i,/,0,i,13%,1%
CN(C(=O)CSc1nc2ccc(NC(=O)c3ccc(F)cc3)cc2s1)c1ccccc1,?,/,-2,?,?,-19%
CCNc1nc(-c2sc(NC(=O)C(C)(C)C)nc2C)c(-n2cc(-c3ccccc3)nn2)s1,?,/,2,18µM*,/,/
Cc1ccc2onc(CNC(=O)Nc3cc(F)ccc3F)c2c1,i,/,2,i,?,11%
CCCCCCSc1ccc([C@H]2N[C@@](Cc3ccccc3)(C(=O)OC)[C@H]3C(=O)N(CC)C(=O)[C@@H]23)cc1,?,-2,-1,?,-14%,-9%
O=C1COc2ccccc2C(c2nnnn2-c2ccc3ccccc3c2)N1C1CC1 (configuration not stated),/,/,2,/,/,/
COc1cccc(-c2cnc3c(NC=O)cc(-c4cc(OC)c(OC)c(OC)c4)cn23)c1,i,/,-3,?,/,/
CC1=Nc2ccccc2/C1=C/c1ccc(N(C)C)cc1,i,/,/,i,/,/
c1ccc(CSc2ccc3nnc(-c4cccnc4)n3n2)cc1,i,11,-3,18µM*,-25%,-9%
COc1ccc(-c2cc(C(=O)OCC(=O)N3CCCCC3)c3ccccc3n2)cc1OC,i,14,15,3.7µM*,4%,-8%
COc1ccc2[nH]c(C(O)C(O)c3nc4c(OC)c(OC)ccc4[nH]3)nc2c1OC (configuration not stated),i,/,/,i,/,/
Cc1ccc(NC(=O)c2ccccc2)cc1,i,-27,-10,i,?,-1%
Cc1nc2ccc(Cl)cc2c(-c2ccccc2)c1C(=O)N(C)C,i,5,-4,i,-33%,-10%
FC(F)(F)c1nnc2c(Sc3ccccn3)nc3ccccc3n12,?,9,6,?,11%,-14%
SMILES,KB-3-1 tox,Giardia kill,PI4K2A inh,KB-V1 cytotox,Nrf2 block,A549 viability
Cc1nn(CCCC(=O)NCCc2ccc(Cl)cc2)c(=O)c2c1sc1ccccc12,i,/,1,i,?,?
CCc1cc2c(CN(C)Cc3ccccc3F)cc(=O)oc2cc1O,?,-11,4,12µM*,?,-6%
COC(=O)c1c(NC(=O)C2SC(=NC3CCCCC3)C(C(N)=O)=C2N)sc2c1CCCC2 (configuration not stated),i,-3,3,i,18%,-7%
Cc1ccc(NC(=S)c2nc3ccccc3s2)cc1,i,-2,-82*,i,/,-3%
CCC(NC(=O)Nc1ccc(O)cc1)(C(F)(F)F)C(F)(F)F,i,3,-52*,i,/,-7%
Cc1cc(C)nc(N2CCC(C(=O)NCc3ccco3)CC2)n1,i,18,-1,16µM*,5%,-8%
COc1ccc(CCC(=O)Nc2ccc(OC)c(S(=O)(=O)N3CCCCC3)c2)cc1,i,-1,-7,i,16µM*,?
CCN(CC)CCCNC(=O)CSc1nc2cccnc2n1C,/,/,-1,/,/,/
O=C1CC(c2ccccc2)Cc2[nH]c(=O)c(-c3nc(-c4ccc(F)cc4)cs3)cc21 (configuration not stated),4.6µM*,-23,-16,i,1%,-7%
CC1CCN(S(=O)(=O)c2cn(CC(=O)Nc3ccc(F)c(Cl)c3)c(=O)c3ccccc23)CC1,?,/,1,i,?,-19%
Clc1cccc(Cl)c1/C=N/Nc1c(Cl)cncc1Cl,4.6µM*,7,6,?,?,1%
CC(C)=CCC[C@@]1(C(=O)O)[C@@H]2C/C=C(\C)CC/C=C(\C)CC[C@H]1[C@]1(CC2)CO1,/,/,-10,/,/,/
CCOC(=O)/C=c1\s/c(=C\c2ccc3cc(OC)ccc3c2)c(=O)n1CC(=O)NCC1CCCO1 (configuration not stated),21µM*,10,4,18µM*,-5%,4%
O=C1CCC[C@H]2[C@@H](Cc3ccccc3)[C@@H](O)CC[C@]23CCCN13,/,/,-1,/,/,/
CCN(CC)CCC(c1ccc2c(c1)OCO2)c1c(OC)cc(OC)c2ccc(=O)oc12 (configuration not stated),i,2,-1,i,7%,16µM*
O=C(CN1CCC(C(O)(c2ccccc2)c2ccccc2)CC1)Nc1cc(Cl)ccc1Cl,i,13,-3,18µM*,14%,-10%
OC(c1ccccc1)(c1ccccc1)c1nccc2ccccc12,?,-9,2,18µM*,?,-12%
CCOC(=O)C1=C(c2ccccc2)NC(SCC(=O)Nc2ccc(C)cc2)=C(C#N)C1c1ccco1 (configuration not stated),i,10,1,?,21µM*,-17%[1.84 µM]

# Assay outcomes (PubChem BioAssay)
